High-throughput results as filed in PubChem BioAssay.
ROMK primary: ROMK potassium channel modulators, primary screen, cell-based, thallium flux, MLSMR library; ATP-sensitive inward rectifier potassium channel 1 (Homo sapiens), P48048; Tet-inducible ROMK, thallium flux fluorescence; actives lie on both sides; B-score at 10 µM; actives 2% (n = 130,000);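 active = signal ratio slope over the read window, or its plate-corrected B-score, at least 3 SD from the plate mean, either direction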;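 also: B-score of the F/F0 ratio slope over 7 to 12 s after thallium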
L major viab: Leishmania major promastigote growth inhibition, primary screen. Leishmania major promastigotes, resazurin fluorescence viability. inhibition, % at 10 µM. actives 9% (n = 200,000). AID 1063, 2008; in the data active = inhibition above about 50%;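 also: promastigotes grown with compound for 44 hours at 28 °C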
p97 inhibitor: inhibitors of human p97 ATPase, primary screen, biochemical; Transitional endoplasmic reticulum ATPase (Homo sapiens), P55072; recombinant p97 ATPase, Kinase-Glo ATP luminescence, 3 h; inhibition, % at 8 µM; actives 0.42% (n = 220,000); AID 1481, 2009; in the data active = inhibition above about 15%
Target sequence (P55072 whole entry, looked up): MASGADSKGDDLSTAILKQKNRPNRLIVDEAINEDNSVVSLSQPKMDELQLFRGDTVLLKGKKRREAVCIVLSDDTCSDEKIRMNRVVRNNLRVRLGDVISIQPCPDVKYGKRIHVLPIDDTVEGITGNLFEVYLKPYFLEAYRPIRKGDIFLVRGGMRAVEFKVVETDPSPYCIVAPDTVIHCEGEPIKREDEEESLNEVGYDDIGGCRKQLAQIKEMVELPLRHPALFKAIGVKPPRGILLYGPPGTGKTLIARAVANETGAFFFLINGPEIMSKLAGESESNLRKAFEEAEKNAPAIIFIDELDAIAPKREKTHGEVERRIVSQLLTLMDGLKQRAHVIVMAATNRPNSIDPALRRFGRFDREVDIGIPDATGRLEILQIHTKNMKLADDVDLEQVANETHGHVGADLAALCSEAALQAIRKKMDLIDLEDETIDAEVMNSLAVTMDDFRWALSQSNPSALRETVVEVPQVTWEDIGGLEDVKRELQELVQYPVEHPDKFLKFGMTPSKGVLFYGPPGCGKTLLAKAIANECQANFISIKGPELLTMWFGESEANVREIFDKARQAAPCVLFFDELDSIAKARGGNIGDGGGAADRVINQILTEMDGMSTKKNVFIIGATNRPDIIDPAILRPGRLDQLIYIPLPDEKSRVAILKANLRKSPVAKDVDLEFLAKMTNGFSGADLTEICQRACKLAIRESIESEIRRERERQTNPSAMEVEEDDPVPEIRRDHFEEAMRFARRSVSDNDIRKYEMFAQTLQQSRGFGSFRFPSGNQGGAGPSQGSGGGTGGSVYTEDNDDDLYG
INS promoter inh: inhibitors of insulin promoter-driven GFP, primary screen, imaging, TRM-6 cells (human fetal islet line), eGFP reporter, cell count | reporter expression induced with tamoxifen | inhibition, % at 2 µM | actives 0.9% (n = 130,000);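 active = inhibition above the mean plus 3 SD, with well images judged a real hit on visual review, cut at about 60% in these data, passing the limit was not always enough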
bCat KO growth: primary screen for growth suppressors in beta-catenin knockout HCT116 cells (colon tumor, human); AID 818, 2007; viability, % at 10 µM; actives 1.5% (n = 140,000); HCT116 beta-catenin knockout viability, CellTiter-Glo, 60 h; active compounds read low;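 active = viability at or under a set limit, the compound median less 4 SD, cut at about 6% in these data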
PTEN del growth: growth suppression of PTEN-null HCT116, primary screen, cell-based, CellTiter-Glo; HCT116 PTEN-null viability, 60 h; active compounds read low; viability, % at 10 µM; actives 1.2% (n = 140,000);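 active = viability at or below a set limit, 4 SD under the median of all tested compounds, cut at about 3.7% in these data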;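 also: PTEN knockout HCT116 line with beta catenin targeted HCT116 as companion control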
Large screens that a line does not name were inactive. An excerpt weighted towards active compounds, which were near 10% of everything screened.

CCC(C(=O)Nc1ccc(OC)c(Cl)c1)c1ccccc1 (centres undefined)	L major viab 53
COCCCNC(=S)N1CCN(C(=O)C(=O)Nc2ccc(C(=O)OC)cc2)CC1	none
CCS(=O)(=O)CCSc1nc2ccccc2s1	none (no result: ROMK primary, INS promoter inh)
Cc1cc(C)nc(NC(=NCCc2c[nH]c3ccccc23)NC(=O)Nc2cccc([N+](=O)[O-])c2)n1	none
COc1ccc(/C=C/C(=O)NC(=S)Nc2cc3oc4ccccc4c3cc2OC)cc1	L major viab 50.1 (no result: ROMK primary)
Fc1cccc(NC(=S)N2CCCC2)c1	L major viab 63
CCCN1C2CCCC1CC(NC(=S)Nc1cc(C)cc(C)c1)C2 (centres undefined)	L major viab 54 (no result: INS promoter inh, bCat KO growth, PTEN del growth)
COc1ccccc1NC(=O)Nc1ccc(F)c(F)c1	none (no result: bCat KO growth, PTEN del growth)
Cc1ccc2c(c1)[nH]c1c(N3CCN(Cc4ccccc4)CC3)ncnc12	L major viab 96.7 (no result: ROMK primary)
Cc1cc(C)c(C)c(S(=O)(=O)N2CCN(CC(=O)c3c(N)n(Cc4ccccc4)c(=O)n(C)c3=O)CC2)c1C	L major viab 99
CCNc1nc(NCC)n2c(SCC(=O)O)nnc2n1	none (no result: INS promoter inh)
Cc1cccc(C)c1NC(=S)NC(C)CCc1ccccc1 (centres undefined)	L major viab 61 (no result: ROMK primary, INS promoter inh)
CCOc1cc(/C=N/Nc2nc(Nc3ccccc3)nc(N3CCCCC3)n2)ccc1OCC(=O)O	none (no result: bCat KO growth, PTEN del growth)
CCCCC(CC)Cn1c(O)c(/C=C2\C=NN=C2c2ccccc2)sc1=S (centres undefined)	bCat KO growth 2.1, PTEN del growth 1.6 (no result: ROMK primary)
CSCCC(NS(=O)(=O)c1ccccc1F)C(=O)OCc1ccccc1Cl (centres undefined)	L major viab 75 (no result: ROMK primary)
CCCNCC1COc2ccccc2O1 (centres undefined)	none (no result: ROMK primary)
CC(=O)Nc1ccc(/C=N/Nc2nc3ccccc3[nH]2)cc1	L major viab 99.7 (no result: ROMK primary, INS promoter inh)
Cc1ccc(C2CC(c3cccs3)=NN2C(=O)CSc2nc3ccccc3o2)cc1 (centres undefined)	none
Cc1ccc(C)c2[nH]c(=O)c(CN(CCN3CCCC3)C(=O)Nc3cccc(Cl)c3)cc12	L major viab 100.5, bCat KO growth 3.0, PTEN del growth 1.8
COCC(C)n1c(C)cc(C(=O)COC(=O)CN=C2NS(=O)(=O)c3ccccc32)c1C (centres undefined)	none
Fc1ccc(CN2CCCN(C(=S)Nc3ccc(F)cc3)CC2)cc1	none (no result: ROMK primary, L major viab, INS promoter inh, bCat KO growth, PTEN del growth)
CN(CC(=O)N1CCCC1)S(=O)(=O)c1ccc2ccccc2c1	none (no result: bCat KO growth, PTEN del growth)
CN(c1ccc(C(=O)N2CCN(Cc3ccc4c(c3)OCO4)CC2)cc1)S(C)(=O)=O	none (no result: ROMK primary, INS promoter inh, bCat KO growth, PTEN del growth)
CCOCCOCCC(C(=O)OCC)P(=O)(c1ccccc1)c1ccccc1 (centres undefined)	none
Cc1nc(N2CCCCC2)c(C#N)c(C)c1[N+](=O)[O-]	none (no result: INS promoter inh, bCat KO growth, PTEN del growth)
Cc1cccc(NC(=O)CSc2nncn2-c2ccccn2)c1	none (no result: bCat KO growth, PTEN del growth)
Cc1ccc(C(=O)NCc2ccco2)cc1[N+](=O)[O-]	none (no result: ROMK primary)
O=C(N/N=C/c1ccc(O)cc1O)c1ccc(CN2C(=O)c3cccc4cccc2c34)cc1	L major viab 100 (no result: INS promoter inh, bCat KO growth, PTEN del growth)
O=Cc1[nH]c2ccccc2c1N(C(=O)CCl)c1ccc([N+](=O)[O-])cc1	ROMK primary -2.03 (no result: L major viab, INS promoter inh, bCat KO growth, PTEN del growth)
CC(C)CCNC(=O)CN(Cc1ccco1)C(=O)c1snc(C(N)=O)c1N	none (no result: bCat KO growth, PTEN del growth)
CCOc1ccc(NC(=S)N2CCCN(Cc3cccc(Cl)c3)C2)cc1	L major viab 82 (no result: bCat KO growth, PTEN del growth)
O=C1N=C(N2CCCCC2)SC1=C1CCCC1	none (no result: INS promoter inh)
COc1ccc(CCC(=O)N2CCN(C3CCCCC3)CC2)cc1	L major viab 56.0 (no result: ROMK primary)
O=C(Nc1cccc([N+](=O)[O-])c1)c1ccc2c(c1)OCCO2	L major viab 52
COC(=O)Cn1c2ccc(Cl)cc2c2nc(C)sc21	none (no result: ROMK primary, L major viab, INS promoter inh, bCat KO growth, PTEN del growth)
CC(C)C(=O)NC(c1ccc([N+](=O)[O-])cc1)c1c(O)ccc2ccccc12 (centres undefined)	L major viab 97, bCat KO growth 2.0, PTEN del growth 1.8 (no result: ROMK primary)
O=C(c1ccc(CSc2nc3ccncc3[nH]2)cc1)N1CCCCC1	none
CC1=NN(c2ccccc2)C(=O)/C1=C/c1c(O)n(-c2ccc(F)cc2)[nH]c1=O	none (no result: ROMK primary, INS promoter inh)
CC1(C)CC(=O)c2c(O)c(-c3ccccc3)c(=O)n(-c3ccccc3)c2C1	none
Cn1nc(-c2ccc(Cl)cc2)c2cc(C(=O)NCC3CCCO3)sc21 (centres undefined)	none (no result: ROMK primary, INS promoter inh)
CSc1ccc(S(=O)(=O)NCc2ccc(Cl)cc2Cl)cc1	none
Cc1nc2ccc(C(=O)N3CCN(c4ccccn4)CC3)cc2s1	none
CS(=O)(=O)N1CCN(c2ccccc2NC(=O)c2ccc(-c3ccc(Cl)cc3Cl)o2)CC1	L major viab 91 (no result: ROMK primary)
O=C(Cn1cnc([N+](=O)[O-])n1)N/N=C/c1ccc2ccccc2c1	L major viab 96 (no result: ROMK primary, INS promoter inh)
CCOC(=O)c1c(-n2cccc2)sc2c1CCCC2=O	none
CCc1cccc(Nc2c([N+](=O)[O-])cc(C(=O)N3CC(=O)Nc4ccccc43)cc2[N+](=O)[O-])c1	L major viab 78.5 (no result: ROMK primary, INS promoter inh)
COc1cc2c(cc1NC(=O)Nc1ccc(C)cc1)oc1ccccc12	L major viab 98.4
Cc1ccc2nc(NC(=O)C3CCN(S(=O)(=O)c4cccs4)CC3)sc2c1	L major viab 52 (no result: ROMK primary, INS promoter inh)
O=C(Cn1c2ccccc2c(=O)c2ccccc21)Nc1cccc(F)c1	none (no result: ROMK primary)
CCOc1nc(C)cc(C)c1S(=O)(=O)c1cccc(C)c1	none (no result: INS promoter inh, bCat KO growth, PTEN del growth)
CCc1ccccc1NC(=O)CSc1nnc(Cn2nnc3ccccc32)n1C	none
COc1ccc(Oc2cn[nH]c2-c2ccc(O)cc2O)cc1	L major viab 57.7
CC1CN(C(=O)/C=C/c2ccc([N+](=O)[O-])s2)CC(C)O1 (centres undefined)	L major viab 82 (no result: bCat KO growth, PTEN del growth)
COc1ccccc1CNC(=O)/C=C/c1ccc(S(=O)(=O)NCc2ccco2)cc1	none
Cn1c(Cc2ccccc2)nnc1SCC(=O)c1cccs1	none
CCOc1nc(Nc2ccc(F)cc2)nc(N2CCN(c3ccc(OC)cc3)CC2)n1	L major viab 70
COc1ccc(-c2cc(C(F)(F)F)n3nc(C(=O)NCc4ccco4)c(Cl)c3n2)cc1	bCat KO growth 4.4 (no result: ROMK primary)
Nc1cc(C(=O)O)c(Oc2ccc(Cl)cc2Cl)cc1C(=O)O	INS promoter inh 67
O=C(Nc1nc(-c2ccccc2)cs1)c1ccccc1NS(=O)(=O)c1ccc(F)cc1	bCat KO growth 4.4
O=C(Nc1cccc(Cl)c1)NC1CC2CCC(C1)N2Cc1ccco1 (centres undefined)	none (no result: INS promoter inh, bCat KO growth, PTEN del growth)
COCC(C)n1c(C)cc(C(=O)Cn2c(=O)oc3ccccc32)c1C (centres undefined)	INS promoter inh 78.6 (no result: ROMK primary)
O=C(N/N=C/c1ccc([N+](=O)[O-])o1)c1cn(-c2ccccc2)nc1-c1ccccc1	L major viab 96.5
